# Source: PubChem (National Center for Advancing Translational Sciences (NCATS))
# AmpC inh det = inhibitors of E. coli AmpC beta-lactamase with detergent | P00811 | purified AmpC, nitrocefin hydrolysis with detergent | Potency, µM (doses to about 28.7 µM), for inactives: at the highest dose activity change, negative = inhibition | 71,000 tested, 0.09% active | AID 584; active means well fitted curve in the direction sought with a large enough effect; inconclusive means small, poorly fitted or top-dose-only effect; further: on the % scale 0 is the no-effect control and ±100 the full control effect
# Target sequence (P00811 whole entry, looked up): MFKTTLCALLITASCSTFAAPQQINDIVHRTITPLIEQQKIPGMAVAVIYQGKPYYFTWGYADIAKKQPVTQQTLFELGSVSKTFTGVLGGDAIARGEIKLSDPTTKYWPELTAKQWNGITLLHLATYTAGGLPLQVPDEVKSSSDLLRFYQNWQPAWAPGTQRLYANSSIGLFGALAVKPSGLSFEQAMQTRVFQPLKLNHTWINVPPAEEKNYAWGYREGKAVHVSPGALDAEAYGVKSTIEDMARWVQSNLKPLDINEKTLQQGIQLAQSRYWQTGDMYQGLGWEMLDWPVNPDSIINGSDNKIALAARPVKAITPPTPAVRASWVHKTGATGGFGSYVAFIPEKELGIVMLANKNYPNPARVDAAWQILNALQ
#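 E. coli AmpC (5.3 nM) in 20 mM phosphate pH 7.0 with 0.01% Triton X-100, preincubated 15 min RT with compound; nitrocefin (2 uL of 800 uM stock) hydrolysis followed by 480 nm absorbance every 20 s over 4 min.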
# LT uptake inh = inhibitors of anthrax lethal toxin internalization; Cells, anthrax lethal toxin internalization, FRET ratio (460/530); 70,000 tested, 0.67% active; Potency, µM (highest dose often 40 µM), inactives show at the highest dose activity change, negative = inhibition, usual class: inhibitors; AID 912; further: on the % scale 0 is the no-effect control and ±100 the full control effect; nearly all actives have a fitted effect of over 50% in size
# SmPrx2 inh = blocks S. mansoni peroxiredoxin 2 enzymatic activity; Potency, µM; S. mansoni Prx2 activity coupled to TGR/GSH (TGR is thioredoxin glutathione reductase), NADPH fluorescence loss, qHTS; AID 448; 65,000 tested, 0.07% active
#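 qHTS, coupled TGR/Prx2 format; 15 min compound preincubation at RT; reaction started with H2O2 (2.5 mM aliquot); kinetic NADPH fluorescence decrease, ex 365/em 450 nm.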
# AmpC nodet inh = AmpC beta-lactamase inhibition, detergent-free assay; AmpC nitrocefin hydrolysis, absorbance 480 nm, no detergent; AID 585; Potency, µM (top dose mostly 28.7 µM), for inactives: top-dose activity change, negative = inhibition; 71,000 tested, 1.8% active; further: % of control where 0% means no effect
#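 Enzyme, pH 7.0 phosphate. Compound titrations were pre-incubated with AmpC for 15 min at room temperature before nitrocefin (stock 800 uM) addition; product formation was recorded at 480 nm every 20 s for 4 min.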
# Active calls of the source: *; ? = inconclusive; / = not tested or not shown; ! = a repeat was not active; [ ] = another dose, or the depositor's remark. The list is not random: actives were taken first. Their share in the collection is about 2.4%. Unless noted, the call rests on the fitted dose curve. Potency means the concentration at half of the fitted maximal effect.
SMILES,AmpC inh det,LT uptake inh,SmPrx2 inh,AmpC nodet inh
O=C(NCCN1CCC(Cc2ccccc2)CC1)C1CCCN(S(=O)(=O)c2cnc[nH]2)C1 (stereo not drawn),11%,-3%,>57,4µM*[single pt active]
N#CCCn1c(=O)c(-c2ccc(F)cc2)nc2cnc(N3CCNCC3)nc21,1%,0%,>57,31%
C=C1CC[C@H]2C(C)(C)[C@H](O)CC[C@]2(C)[C@@H]1COc1ccc2ccc(=O)oc2c1,-3%,?,>57,56%
Cn1nc(-c2ccc(Cl)cc2)c2cc(C(=O)NCCN3CCOCC3)sc21,14%,?,>57,146%
Fc1ccc(C2CC(c3ccccc3)Nc3ncnn32)cc1 (stereo not drawn),14%,-11%,>57,4µM*[single pt active]
COc1ccc(-c2noc(-c3cc(Cl)ccc3Cl)n2)cc1OC,0%,-14%,>57,19%
Cc1cccc(NC(=O)CN2C(=O)COc3ccc(Cl)cc32)c1,24%,?,>57,-20%
CCN(CC)c1ccc(NC(=O)C2CCCN(S(=O)(=O)c3cccnc3)C2)c(C)c1 (stereo not drawn),16%,-13%,>57,4µM*[single pt active]
O=C1CCC(=O)N1c1cccc(-c2nc3ccccc3o2)c1,12%,1%,>57,4µM*[single pt active]
Cc1cc(C(=O)CSc2nnc(-c3cccc(F)c3)n2N)c(C)n1Cc1ccc2c(c1)OCO2,9%,-14%,>57,16µM*[single pt active]
O=C1/C(=C/c2ccccc2)[C@@H](NC2CCCCC2)c2ccccc21,-2%[5.75 µM],4µM*,/,9%[5.75 µM]
Cc1ccccc1S(=O)(=O)Cc1ccc(C(=O)N2CC(C)CC(C)C2)o1 (stereo not drawn),10%,3%,>57,4µM*[single pt active]
Cc1nc2ccccc2c2oc(C(=O)N3CCN(C(=O)c4ccco4)CC3)cc12,3%,8%,>57,104%
CCOc1ccc(NC(=O)CSc2nnc(Cn3c(=O)sc4ccccc43)n2C)cc1,25%,-4%,>57,4µM*[single pt active]
COCC(=O)N1CCC2(CC1)CN(Cc1ccc(C#N)cc1)C2,-2%,-9%,>57,28%
Cn1c(C(=O)NCCN2CCCCCC2)cc2c(=O)n(C)c3ccccc3c21,10%,1.6µM*,>57,128%
COc1cc(NC(=O)C2CCC(CNc3c(N4CCCCC4)c(=O)c3=O)CC2)cc(OC)c1 (stereo not drawn),13%,?,>57,4µM*[single pt active]
O=C(Nc1ccccc1)N1CCN(Cc2ccc3c(c2)OCO3)CC1,13%,7%,>57,4µM*[single pt active]
Cc1ccccc1NS(=O)(=O)c1ccc2[nH]cc(C(=O)N(C)Cc3ccco3)c(=O)c2c1,1%,6%,>57,-14%
Cc1ccccc1NC(=O)NCCN1C(=O)C2C3C=CC(C3)C2C1=O (stereo not drawn),13%,-13%,>57,2µM*[single pt active]
Cn1cccc1Cc1nnc(SCC(N)=O)n1-c1ccc(F)cc1,10%,8%,>57,4µM*[single pt active]
COc1ccc(NC(=O)Nc2nnc(N3CCCCC3C)s2)cc1OC (stereo not drawn),19%,4%,/,4µM*[single pt active]
Cc1nc2ccc(S(=O)(=O)NCC(=O)N3CCC(N4CCCCC4)CC3)cc2s1,-4%,-14%,>57,-8%
CCOC(=O)c1ccc2ncc(C(=O)OCC)c(NCCN(C)C)c2c1,14%,1%,>57,3.2µM*[single pt active]
COc1ccc(-n2c(=O)c(C)nc3cnc(Oc4cccc(Cl)c4)nc32)cc1,-2%,4%,>57,92%
SMILES,AmpC inh det,LT uptake inh,SmPrx2 inh,AmpC nodet inh
CN(CCc1ccc(Cl)c(Cl)c1)[C@H]1CCCC[C@H]1N1CCCC1,-6%,25µM*,>57,42%
O=C(Nc1ccc(S(=O)(=O)N2CCc3ccccc32)cc1)c1ccco1,12%,-5%,>57,-25%
CCCN(c1ccc(C(C)C)cc1)S(=O)(=O)c1c(C)noc1C,-4%,-20%,>57,15%
CC(C)CN1CC[C@@]2(CCCN(C(=O)c3cnccn3)C2)C1,-2%,2%,>57,24%
Cc1cc(C)cc(NC(=O)CSc2nnc(Cn3c(=O)sc4ccccc43)n2C)c1,9%,-1%,>57,4µM*[single pt active]
c1ccsc1,12%,-13%,/,-18%
NC(=O)CN1CCN(C(=O)Nc2ccccc2)CC1,15%,-11%,>57,4µM*[single pt active]
COc1ccc(-c2noc(CN(C)S(=O)(=O)c3ccc(Cl)cc3)n2)cc1OC,-5%,13µM*,>57,104%
CN(C)Cc1ccccc1-c1nc(N2CCOCC2)c2ccccc2n1,13%,-6%,>57,26%
N[C@H](Cn1oc(=O)[nH]c1=O)C(=O)O,-5%,4%,>57,6%
Cc1cccc(CNc2ccnc(-c3ccc(C(=O)N(C)C)cc3)n2)c1,10%,2%,>57,100%
OC[C@H]1CCCN2CCCC[C@@H]12,0%,-3%,>57,3%
CC1CN(C(=O)Nc2ccc3snnc3c2)c2ccccc21 (stereo not drawn),6%,?,>57,2µM*
CCOC(=O)N1CCN(c2c(NCCN(C)Cc3ccccc3)c(=O)c2=O)CC1,10%,-7%,>57,4µM*[single pt active]
Cc1cc(N2CCN(C)CC2)nc2ccc(NC(=O)c3ccc4c(c3)OCO4)cc12,-2%,?,>57,84%
Cn1c(=O)c(=O)n(C)c2cc(S(=O)(=O)CCC(=O)N3CCOCC3)ccc21,12%,-10%,>57,4µM*[single pt active]
Cc1oc(-c2ccc(Cl)cc2)nc1CS(=O)CC(=O)NCCN1CCCC1 (stereo not drawn),12%,-17%,>57,4µM*[single pt active]
O=C(Cn1cnc2sc(-c3ccccc3)cc2c1=O)NCc1ccco1,18%,-26%,>57,5µM*
CC(C)=CCNc1ncnc2c1c(C#N)cn2[C@H]1O[C@@H](CO)[C@@H](O)[C@@H]1O,-3%[5.75 µM],-2%[8 µM],>57,6%[5.75 µM]
NNc1c(C(N)=O)c2c(N)ncnc2n1[C@@H]1O[C@H](CO)[C@@H](O)[C@@H]1O,-3%[5.75 µM],-11%[8 µM],>57,-12%[5.75 µM]
CCOC(=O)C1CCCN(c2c(NCCCN3CCCC(C)C3)c(=O)c2=O)C1 (stereo not drawn),14%,-21%,>57,4µM*[single pt active]
CN1CCN(c2ncc3nc(CCc4ccccc4)c(=O)n(C4CC4)c3n2)CC1,-4%,?,>57,126%
COc1ccc(-n2nnnc2S(=O)(=O)CC(=O)N2CCCCC2)cc1,8%,3.2µM*,?,11%
CSc1cccc(NC(=O)c2nnn(Cc3ccccc3)c2N)c1,-2%,?,>57,-16%
Nc1ccc(N2CCCCC2)cc1N1CCCCC1,5%,0%,>57,13%
SMILES,AmpC inh det,LT uptake inh,SmPrx2 inh,AmpC nodet inh
Clc1ccc(-c2noc(CN3CCCCC3)n2)cc1,-5%[5.75 µM],4%[8 µM],>57,4%[5.75 µM]
O=C(NCCN1C(=O)C2C3C=CC(C3)C2C1=O)N1CCCCC1 (stereo not drawn),13%,-7%,>57,4µM*[single pt active]
Clc1ccc(Nc2ncnc3c2cnn3-c2ccccc2)cc1,6%,10µM*,>57,-4%
COc1cc2c(=O)n(CC3CCCO3)c(=O)n(CC(=O)Nc3ccc(F)cc3F)c2cc1OC (stereo not drawn),16%,10%,>57,4µM*[single pt active]
O=C(Nc1ccc(F)c(Cl)c1)c1ccc2c(=O)n3c(nc2c1)CCCCC3,2%,-13%,>57,16%
c1csc(Cn2c(-c3cccs3)nc3ccccc32)c1,-3%,-1%,>57,-6%
CCOc1ccc2ccccc2c1C(=O)N[C@@H]1C(=O)N2[C@@H]1SC(C)(C)[C@@H]2C(=O)O,0.05µM*,4%[3.58 µM],>57,0.032µM*
CCOC(=O)N1CCN(c2c(Nc3ccc4c(c3)OCCO4)c(=O)c2=O)CC1,13%,?,>57,4µM*[single pt active]
